Test [1] can be described thus: Nuclear factor erythroid 2-related factor 2/antioxidant responsive element (Nrf2/ARE) small molecule agonists: luciferase reporter gene qHTS assay in human keratinocytes (AID 1919969). Further: nearly all actives have a fitted effect of over 35% in size. Further: potency means the concentration at half of the fitted maximal effect. For orientation: In a reporter assay the amount or activity of a reporter protein is the signal.
Test [2] concerns the target Gonadotropin-releasing hormone receptor (Homo sapiens) (UniProt P30968). Kind of test: Human gonadotropin-releasing hormone receptor (GnRHR) small molecule agonists, calcium flux assay in GnRHR-HEK293 cells (AID 1920063). Further: nearly all actives have a fitted effect of over 35% in size. Further: potency means the concentration at half of the fitted maximal effect. A digest of the protocol:
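HEK293 cells stably expressing human GnRHR were plated 18 h at 37 °C, loaded with calcium dye 1 h at 37 °C, then given compound in agonist mode; fluorescence (Ex/Em 480/540) read kinetically for 3 min at 1 s intervals.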
A general note: A change in cytosolic calcium serves as a functional read-out for many receptors and channels.

In test [3] the target is KiSS-1 receptor (Homo sapiens) (UniProt Q969F8). The test is described as follows: Human kisspeptin (KISS1R) small molecule agonists, calcium flux assay in KISS1R-HEK293 cells (AID 1920064; active means well fitted activation curve with a large enough effect in the repeat runs). In short, it runs like this:
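HEK293 cells stably expressing human KISS1R were plated 18 h at 37 °C, loaded with calcium dye for 1 h at 37 °C, then given compound by pin tool. Fluorescence (Ex/Em 480/540) was read kinetically for 3 min.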

Test [4] in a line: G protein-coupled receptor (GPCR) small molecule agonists, calcium flux assay: HEK293 wild type cell line counter screen (AID 1920065). A digest of the protocol:
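Cells were plated and cultured 18 h at 37 C/5% CO2, then loaded with calcium dye for 1 h at 37 C. Compounds in DMSO were pin-transferred in agonist mode, and fluorescence (Ex/Em 480/540) was read kinetically for 3 min at 1 s intervals.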

Test [5] can be described thus: p53 small molecule agonists, cell-based qHTS assay with human liver microsomes (AID 1963577).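 Further: p53 response element beta-lactamase reporter cells with liver microsomes plus NADPH.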 In short, it runs like this: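 HLM-supplemented p53RE-bla reporter assay: 16 h compound exposure at 37 C, microsomes and NADPH each 0.5 mg/mL final, read by fluorescence intensity.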
A short description of test [6]: p53 small molecule agonists, cell-based qHTS assay with rat liver microsomes (AID 1963578). In short, it runs like this:
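Quantitative HTS of the Tox21 10K library: p53RE-bla cells, rat liver microsomes plus NADPH at 0.5 mg/mL final each, 16 h at 37 C, beta-lactamase fluorescence detection.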

Test [7] is described as follows: p53 small molecule agonists, cell-based qHTS assay with human liver microsomes: qHTS cell viability counter screen (AID 1963579). Further: nearly all actives have a fitted effect of over 45% in size. Further: potency means the concentration at half of the fitted maximal effect. A digest of the protocol: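 Viability of p53RE-bla cells is measured as CellTiter-Glo luminescence following a 16 h, 37 C incubation with compound, liver microsomes from human donors and NADPH.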
A general note: Quantitative high-throughput screening tests each substance at several concentrations.

The nature of test [8]: p53 small molecule agonists, cell-based qHTS assay: qHTS cell viability counter screen (AID 1963581). Further: nearly all actives have a fitted effect of over 45% in size. Further: potency means the concentration at half of the fitted maximal effect. A digest of the protocol:
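p53RE-bla HCT-116 cells were exposed to compounds for 16 h at 37 C; after the beta-lactamase FRET read in the same wells, CellTiter-Glo was added and luminescence (intracellular ATP) read after 30 min at room temperature.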

In test [9] the target is 5-hydroxytryptamine receptor 2A (Homo sapiens) (UniProt P28223). The test is described as follows: 5-hydroxytryptamine receptor 2A (HTR2A) small molecule agonists, cell-based qHTS assay (AID 1963587). Further: nearly all actives have a fitted effect of over 30% in size. Further: potency means the concentration at half of the fitted maximal effect. A digest of the protocol: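 CHO cells stably expressing human HTR2A, plated 18 h, loaded with calcium dye 1 h at 37 C. Agonist mode: compounds added and intracellular calcium fluorescence recorded kinetically for 2 min at 1 sec intervals.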

The target of test [10] is Muscarinic acetylcholine receptor M1 (Homo sapiens) (UniProt P11229). The test is described as follows: Cholinergic receptor muscarinic 1 (CHRM1) small molecule antagonists, cell-based qHTS assay (AID 1963588). Further: nearly all actives have a fitted effect of over 40% in size. A digest of the protocol: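 CHRM1-CHO calcium-flux assay, antagonist mode. Cells were seeded 18 h, dye-loaded 1 h at 37 C and given compound for 5 min at RT, then acetylcholine was added at 50nM. FDSS fluorescence was read 3 min; 15 concentrations, three runs.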

The target is the same in test [11]. Kind of test: Cholinergic receptor muscarinic 1 (CHRM1) small molecule agonists, cell-based qHTS assay (AID 1963589). Further: nearly all actives have a fitted effect of over 35% in size. In short, it runs like this:
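CHO cells stably expressing human CHRM1, seeded 18 h at 37 C/5% CO2, dye-loaded 1 h at 37 C, then given compound in agonist mode; intracellular calcium fluorescence read kinetically at 1 s intervals. Fifteen concentrations, three independent runs.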

Test [12] addresses Beta-2 adrenergic receptor (Homo sapiens) (UniProt P07550). Kind of test: Adrenergic beta2 receptor (ADRB2) small molecule antagonists, cell-based qHTS assay (AID 1963592). Further: nearly all actives have a fitted effect of over 50% in size. Further: potency means the concentration at half of the fitted maximal effect. In short, it runs like this: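 Cells (CHO, stable ADRB2 overexpression) incubated 18-20hr at 37C; compounds added from DMSO; agonist mix (1nM isoproterenol, 100uM IBMX, 25uM Ro-20-1724) added; 0.5hr RT; d2-cAMP and anti-cAMP-cryptate added; 1hr RT; 665/615 nm read.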

Test [13] addresses D(2) dopamine receptor (Homo sapiens) (UniProt P14416). Kind of test: Dopamine D2 receptor (DRD2) small molecule agonists, cell-based qHTS assay (AID 1963594). Further: nearly all actives have a fitted effect of over 35% in size. Further: potency means the concentration at half of the fitted maximal effect. In short, it runs like this: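 HEK293 cells stably expressing human DRD2, pre-treated with PDE inhibitor Ro20-1724 (0.1 mM final) and compound 10 min at room temperature, then stimulated with NKH477 (200nM […]) for 30 min. cAMP read by HTRF (665/620 nm).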

Test [14] can be described thus: p53 small molecule agonists, cell-based qHTS assay with rat liver microsomes: qHTS cell viability counter screen (AID 1963580). Further: nearly all actives have a fitted effect of over 45% in size. Further: potency means the concentration at half of the fitted maximal effect. In short, it runs like this: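 Viability is assessed in parallel with the p53 reporter read: HCT-116 p53RE-bla cells receive compounds plus rat microsomes and NADPH (0.5 mg/mL final apiece), incubate 16 h at 37 C, and then CellTiter-Glo luminescence is recorded.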

The target of test [15] is D(2) dopamine receptor (Homo sapiens) (UniProt P14416). Kind of test: Dopamine D2 receptor (DRD2) small molecule antagonists, cell-based qHTS assay (AID 1963595; active means well fitted inhibition curve with a large enough effect in the signal ratio in the repeat runs, with a control signal flat; the % refers to the signal ratio; further: potency means the concentration at half of the fitted maximal effect). A digest of the protocol:
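Antagonist mode in DRD2-HEK293 cells: after compound addition with 0.1 mM Ro20-1724, cells received quinpirole (12 nM) and NKH477 (200 nM) for 30 min at room temperature; HTRF cAMP read after 1 h detection.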

In test [16] the target is 5-hydroxytryptamine receptor 2A (Homo sapiens) (UniProt P28223). Kind of test: 5-hydroxytryptamine receptor 2A (HTR2A) small molecule antagonists, cell-based qHTS assay (AID 1963586). Further: nearly all actives have a fitted effect of over 45% in size. Further: potency means the concentration at half of the fitted maximal effect. A digest of the protocol:
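Antagonist-mode intracellular calcium assay: DOI (4 nM) added after 5 min compound pre-incubation at room temperature to dye-loaded HTR2A-CHO cells. Fluorescence followed for 3 min, sampled every second.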

Test [17] can be described thus: p53 small molecule agonists, cell-based qHTS assay (AID 1963582; active means well fitted activation curve with a large enough effect in the signal ratio in the repeat runs, not every such curve was filed as active; the % refers to the signal ratio). A digest of the protocol:
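p53RE-bla beta-lactamase reporter cells rested 5 h at 37 C/5% CO2, then received compounds in DMSO by pin transfer and were incubated 16 h at 37 C. LiveBLAzer B/G FRET substrate was loaded for 2 h at room temperature before fluorescence reading.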

Test [18] is described as follows: cAMP Responsive Elements (CRE) small molecule agonists, cell-based qHTS assay (AID 1963590). In short, it runs like this:
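CRE-bla HEK 293T cells in DMEM with 10% dialyzed FBS, NEAA, pyruvate and 25 mM HEPES were plated 18 h at 37 C/5% CO2, then exposed to compounds in DMSO for 3 h before LiveBLAzer B/G FRET substrate addition.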

Test [19] in a line: cAMP Responsive Elements (CRE) small molecule antagonists, cell-based qHTS assay (AID 1963591; active means well fitted inhibition curve with a large enough effect in the signal ratio in the repeat runs, not every such curve was filed as active; the % refers to the signal ratio). A digest of the protocol:
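CRE-bla HEK293T cells were plated 18 h at 37 °C/5% CO2, pinned with compound in DMSO, then stimulated with NKH477 at 0.25 uM final for 3 h. LiveBLAzer B/G FRET substrate was added and plates incubated 2 h at room temperature.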

Values joined by “and” are separate entries in the source; they are usually repeats but may differ in a detail not shown here. Equal entries are not always repeated. Records with an inconclusive call do not appear. Some compounds were tested as several samples or in several runs, with calls that do not always agree. Active and inactive are the calls of the source. Unless noted, the call rests on the fitted dose curve.

5-hydroxytryptamine receptor 2A (Homo sapiens), sequence (P28223 whole entry, looked up): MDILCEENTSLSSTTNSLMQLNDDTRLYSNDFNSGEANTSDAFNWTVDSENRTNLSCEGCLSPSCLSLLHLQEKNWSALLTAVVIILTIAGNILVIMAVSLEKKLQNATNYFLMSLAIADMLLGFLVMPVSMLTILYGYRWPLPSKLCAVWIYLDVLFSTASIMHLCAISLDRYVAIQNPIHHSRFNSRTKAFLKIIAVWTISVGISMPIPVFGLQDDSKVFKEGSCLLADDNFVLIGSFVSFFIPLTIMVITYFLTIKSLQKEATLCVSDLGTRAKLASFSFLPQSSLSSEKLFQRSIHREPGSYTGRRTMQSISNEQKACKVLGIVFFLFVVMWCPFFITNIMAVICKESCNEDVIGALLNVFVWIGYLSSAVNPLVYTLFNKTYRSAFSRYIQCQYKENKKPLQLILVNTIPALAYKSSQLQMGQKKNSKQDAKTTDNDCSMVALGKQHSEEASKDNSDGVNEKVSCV
Muscarinic acetylcholine receptor M1 (Homo sapiens), sequence (P11229 whole entry, looked up): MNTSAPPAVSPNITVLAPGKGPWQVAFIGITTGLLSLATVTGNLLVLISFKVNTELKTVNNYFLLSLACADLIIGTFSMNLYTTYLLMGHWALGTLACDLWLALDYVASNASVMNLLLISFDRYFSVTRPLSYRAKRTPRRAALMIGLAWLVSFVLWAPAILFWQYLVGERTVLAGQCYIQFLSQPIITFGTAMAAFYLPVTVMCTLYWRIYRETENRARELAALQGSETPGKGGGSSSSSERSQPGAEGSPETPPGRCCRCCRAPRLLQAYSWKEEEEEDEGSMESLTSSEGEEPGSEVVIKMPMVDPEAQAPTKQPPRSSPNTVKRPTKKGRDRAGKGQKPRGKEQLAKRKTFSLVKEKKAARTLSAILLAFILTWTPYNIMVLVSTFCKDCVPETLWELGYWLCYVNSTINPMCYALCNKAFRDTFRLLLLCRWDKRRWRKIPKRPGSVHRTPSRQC
KiSS-1 receptor (Homo sapiens), sequence (Q969F8 whole entry, looked up): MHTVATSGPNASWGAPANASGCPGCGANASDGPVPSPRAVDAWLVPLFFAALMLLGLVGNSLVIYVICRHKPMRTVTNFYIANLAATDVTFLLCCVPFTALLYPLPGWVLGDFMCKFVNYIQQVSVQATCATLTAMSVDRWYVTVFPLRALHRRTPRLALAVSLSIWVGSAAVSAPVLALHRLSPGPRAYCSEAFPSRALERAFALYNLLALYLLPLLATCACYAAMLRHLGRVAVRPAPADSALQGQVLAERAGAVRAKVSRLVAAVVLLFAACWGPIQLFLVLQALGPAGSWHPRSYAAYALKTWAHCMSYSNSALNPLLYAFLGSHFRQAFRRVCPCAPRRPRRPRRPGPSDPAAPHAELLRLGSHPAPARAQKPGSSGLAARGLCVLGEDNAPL
D(2) dopamine receptor (Homo sapiens), sequence (P14416 whole entry, looked up): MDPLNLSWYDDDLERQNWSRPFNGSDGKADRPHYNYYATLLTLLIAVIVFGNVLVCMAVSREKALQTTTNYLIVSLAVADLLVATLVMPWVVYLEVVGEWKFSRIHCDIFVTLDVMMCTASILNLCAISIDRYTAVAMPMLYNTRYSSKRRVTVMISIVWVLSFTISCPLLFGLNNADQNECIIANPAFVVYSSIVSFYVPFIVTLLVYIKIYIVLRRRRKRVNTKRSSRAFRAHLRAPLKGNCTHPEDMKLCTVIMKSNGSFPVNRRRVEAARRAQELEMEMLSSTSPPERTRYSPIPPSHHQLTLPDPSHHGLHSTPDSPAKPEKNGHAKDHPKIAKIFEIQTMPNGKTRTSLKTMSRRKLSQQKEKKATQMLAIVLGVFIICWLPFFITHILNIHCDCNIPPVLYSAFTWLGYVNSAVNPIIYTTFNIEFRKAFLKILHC
Gonadotropin-releasing hormone receptor (Homo sapiens), sequence (P30968 whole entry, looked up): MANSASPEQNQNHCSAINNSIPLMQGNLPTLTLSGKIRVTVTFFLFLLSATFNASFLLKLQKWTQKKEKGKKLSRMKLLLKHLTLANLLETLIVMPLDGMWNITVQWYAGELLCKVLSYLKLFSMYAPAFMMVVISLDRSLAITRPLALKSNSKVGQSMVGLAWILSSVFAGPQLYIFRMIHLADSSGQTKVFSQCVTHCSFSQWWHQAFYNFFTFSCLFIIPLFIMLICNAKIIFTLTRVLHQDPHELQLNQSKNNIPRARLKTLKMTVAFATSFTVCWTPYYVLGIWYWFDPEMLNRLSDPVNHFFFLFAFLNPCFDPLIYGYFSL
Beta-2 adrenergic receptor (Homo sapiens), sequence (P07550 whole entry, looked up): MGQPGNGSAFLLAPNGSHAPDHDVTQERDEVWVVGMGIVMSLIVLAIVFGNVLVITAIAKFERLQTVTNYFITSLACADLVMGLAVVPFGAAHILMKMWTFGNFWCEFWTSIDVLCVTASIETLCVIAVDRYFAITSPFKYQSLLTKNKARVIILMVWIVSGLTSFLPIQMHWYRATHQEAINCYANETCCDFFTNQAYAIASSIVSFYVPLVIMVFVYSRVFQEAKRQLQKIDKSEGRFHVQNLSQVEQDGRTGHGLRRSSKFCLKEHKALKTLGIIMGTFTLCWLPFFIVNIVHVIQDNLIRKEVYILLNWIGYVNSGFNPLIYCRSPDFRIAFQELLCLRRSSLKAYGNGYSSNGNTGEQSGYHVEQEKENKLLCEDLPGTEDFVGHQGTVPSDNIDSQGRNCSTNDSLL

`C=CC(=O)OCC(COC(=O)C=C)(COC(=O)C=C)COC(=O)C=C`: the Potency is 6.11 µM (active) in [1], 4.08 µM (active) in test [7] and 10.2 µM (active) in test [8]. Besides, the Potency entry in test [2], in [3], in [4], in test [5], in test [6] and in test [9] was “inactive” throughout. For the same molecule, the Potency result in [10], in test [11], in [12] and in test [13] was “inactive” throughout.
For `C[C@]12C/C(=C/O)C(=O)C[C@@H]1CC[C@@H]1[C@@H]2CC[C@@]2(C)[C@H]1CC[C@]2(C)O`, the Potency in test [1] is 27.6 µM (active) and 6.68 µM (active); in test [7] it was 36.7 µM (active) and inactive; in test [8], 36.7 µM (active). Besides, the Potency result in test [2], in [3], in test [4], in [5], in [6] and in test [14] was “inactive” throughout. Further, the Potency result in test [12], in test [13] and in test [15] was “inactive” each time.
For the molecule `Cc1ccc([N+](=O)[O-])[c]2c1[O][Hg]2`, the Potency in test [1] was 2.66 µM (active); in test [2], 16.9 µM (active); in test [7], 15.8 µM (active); in [14] it was 15.8 µM (active); in test [8], 8.9 µM (active); in test [16], 7.29 µM (active). Also, the figures for the Potency in test [9], in [12] and in test [13] were 23.9 µM (active), 29.8 µM (active) and 32.2 µM (active), respectively. The Potency entry in test [3], in [4] and in test [5] was “inactive” each time.
On to `CN1C[C@H](CNC(=O)OCc2ccccc2)C[C@@H]2c3cccc4c3c(cn4C)C[C@H]21`, for which the Potency result in test [1], in test [2], in test [3], in test [4], in [6] and in [7] was “inactive” each time. Also, the Potency result in [14], in test [8], in test [17], in test [18] and in test [13] was “inactive” each time. Further, in test [15], the Potency is 10.6 µM (active).
For `ClC(Cl)=C(c1ccc(Cl)cc1)c1ccccc1Cl`, the Potency result in test [1], in test [2], in [3], in test [4], in [5] and in [7] was “inactive” each time. For the same molecule, the Potency entry in test [8], in test [9], in test [10], in test [11], in test [19] and in test [12] was “inactive” in each case. The Potency entry in test [13] is “inactive”.
Turning to `O=C(CCCCl)c1ccc(F)cc1`, the Potency result in [1], in test [2], in test [3], in test [4], in test [6] and in test [7] was “inactive” in each case. The Potency entry in test [14], in test [17], in test [16], in test [9], in test [10] and in test [11] was “inactive” in each case. Moreover, the Potency entry in test [18], in test [19], in test [12], in test [13] and in test [15] was “inactive” in each case.
Consider `O=C(Nc1ccccc1)Nc1ccnc(Cl)c1`, for which the Potency result in test [1], in test [2], in test [3], in [4], in test [6] and in [7] was “inactive” in each case. For the same molecule, the Potency result in test [14], in [9], in test [10], in test [11], in [12] and in [13] was “inactive” throughout. In addition, the Potency result in [15] is “inactive”.

The record behind these values is PubChem BioAssay (Tox21).
